Assay results as given in PubChem BioAssay (NCI).
Several values for one entry are separate records, joined by “and”; a condition that tells them apart may be missing. Equal values may be shown once. The panel holds about 83,000 compounds, 20% with a hit somewhere; the sample as a whole holds those more often.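 Single-concentration screen, 48 h exposure, 96-well plates. Endpoint: percent growth. Below 10 = active.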 Activity calls are given as the source filed them.

Legend:
Assay in all cases: NCI-60 one-dose screen, 48 h (100 = growth as untreated, 0 = no growth, -100 = all killed)
Conditions in all cases: 10 µM unless noted
[1] = system: HCT-15 colon
[2] = system: HT29 colon
[3] = system: SNB-75 CNS
[4] = system: SNB-19 CNS
[5] = system: PC-3 prostate
[6] = system: SK-MEL-5 melanoma
[7] = system: LOX IMVI melanoma
[8] = system: SK-MEL-28 melanoma
[9] = system: U251 CNS
[10] = system: UACC-62 melanoma

Measured: growth

C/C(CC(C)C)=N/NC(N)=S
inactive: [1] 79.4% | [2] 56.1% | [3] 99.3% | [4] 107% | [5] 93.4% | [6] 99.5% | [7] 95.4% | [8] 106%

O=C(O)c1c2c(nc3ccccc13)Cc1ccccc1-2
inactive: [1] 103% | [2] 109% and 101% | [4] 108% and 101% | [9] 101% and 103% | [5] 99.2% and 86% | [6] 110% and 102% | [10] 105% and 92.9% | [7] 99.9% and 90.1% | [8] 109% and 98.4%

OCc1cccc(F)c1
inactive: [1] 10.2% | [2] 17.7% | [3] 102% | [4] 92.2% | [5] 91% | [6] 92.6% | [10] 84.7% | [7] 76.8% | [8] 116%

COC(=O)c1nc(N)nc(C(=O)OC)c1C(=O)c1ccc(F)cc1
inactive: [1] 103% | [2] 115% | [4] 103% | [9] 102% | [5] 104% | [6] 103% | [10] 105% | [7] 98.6% | [8] 115%

CCOC(C)=N
inactive: [1] 105% | [2] 102% | [3] 93.2% | [4] 104% | [5] 99.3% | [6] 109% | [7] 100% | [8] 112%

Cc1ccc([N+](=O)[O-])cc1Br
inactive: [1] 101% | [2] 70.7% | [4] 97.9% | [9] 96.4% | [5] 94.8% | [6] 99.8% | [10] 95.8% | [7] 105% | [8] 104%

Nc1ccccc1SC1CC(=O)N(c2ccc(I)cc2)C1=O (stereo not drawn)
inactive: [1] 88.5% | [2] 93.3% | [4] 96% | [9] 88.4% | [5] 94.2% | [6] 87.9% | [10] 82.7% | [7] 76.4% | [8] 90.8%

Cc1c(Cl)cc(Cl)c(N)c1Cl
inactive: [1] 104% | [2] 108% | [3] 91.2% | [4] 109% | [5] 92.2% | [6] 106% | [10] 105% | [7] 99% | [8] 110%

CC(C)=NOC(C)C(=O)O (stereo not drawn)
inactive: [1] 102% | [2] 110% | [4] 108% | [9] 104% | [5] 92.9% | [6] 107% | [10] 89.4% | [7] 97.4% | [8] 113%

Cc1ccc(S(=O)(=O)n2ccnc2)cc1
inactive: [1] 105% | [2] 106% | [4] 117% | [5] 103% | [6] 99.9% | [10] 92.7% | [7] 95.5% | [8] 111%

Oc1ccc(O)c(-c2ccccc2)c1
inactive: [1] 22.8% | [2] 102% | [4] 67.5% | [9] 41.4% | [5] 64.3% | [6] 42.9% | [7] 49.3% | [8] 77.4%

O=C1c2cccnc2-c2ncccc21
inactive: [1] 111% [100 µM] | [2] 106% [100 µM] | [4] 102% [100 µM] | [9] 100% [100 µM] | [5] 96.4% [100 µM] | [6] 103% [100 µM] | [10] 102% [100 µM] | [7] 99.7% [100 µM] | [8] 119% [100 µM]

O=C1C2=C(Nc3cc(Cl)ccc3N2)OC1c1c[nH]c2ccc(COc3ccccc3)cc12 (stereo not drawn)
inactive: [1] 82% | [2] 86.4% | [4] 30.4% | [9] 52.2% | [5] 45.7% | [6] 81% | [10] 68.7% | [7] 70.2% | [8] 94%

O=C1c2ccccc2C(c2ccccc2)C1c1ccccc1 (stereo not drawn)
inactive: [1] 71.8% | [2] 98.9% | [4] 91.9% | [9] 101% | [5] 80.7% | [6] 87.5% | [10] 67.8% | [7] 88.5% | [8] 111%

COc1ccc(S(=O)(=O)c2ccc(F)cc2)cc1
inactive: [1] 95.6% | [2] 106% | [4] 93.1% | [9] 101% | [5] 94.1% | [6] 106% | [10] 93.9% | [7] 81.5% | [8] 104%

CCOC(=O)c1ccc(N2C(=O)C(Cl)(c3ccccc3)C2c2ccco2)cc1 (stereo not drawn)
inactive: [1] 67% | [2] 78.9% | [4] 76.4% | [9] 79.1% | [5] 85.9% | [6] 70.4% | [10] 72.1% | [7] 77% | [8] 88.3%

COc1ccc(CCn2cnn3c(=O)c4ccccc4nc3c2=O)cc1OC
inactive: [1] 104% and 109% | [2] 106% and 104% | [3] 103% and 135% | [4] 104% and 96.6% | [5] 102% and 98.7% | [6] 101% and 97% | [7] 98% | [8] 109% and 125%

CC(=O)Oc1cc(C(C)C)c(OCCN(C)C)cc1C
inactive: [1] 105% and 104% | [2] 110% and 115% | [4] 105% and 98.2% | [5] 92% and 103% | [6] 106% and 103% | [10] 99.7% and 94% | [7] 94% and 102% | [8] 119% and 88.5%

CC(=O)/C(N=Nc1ccc(S(=O)(=O)c2ccc(N=N/C(C(C)=O)=C(/C)O)cc2)cc1)=C(\C)O
inactive: [1] 106% | [2] 102% | [3] 97.7% | [4] 114% | [5] 92.1% | [6] 108% | [7] 99.1% | [8] 113%

N=C(N=C(N)N)N1CCOCC1
inactive: [1] 101% and 94.5% | [2] 104% and 111% | [4] 110% and 99.1% | [9] 101% and 103% | [5] 93.7% and 94.5% | [6] 96.1% and 98% | [10] 105% and 100% | [7] 102% and 93.2% | [8] 99.5% and 103%

CNc1ccc(Cl)cc1S(=O)(=O)c1ccccc1[N+](=O)[O-]
inactive: [1] 105% and 91.3% | [2] 101% and 106% | [4] 110% and 104% | [9] 84.3% and 86.7% | [5] 91.9% and 96.2% | [6] 34.4% and 95.6% | [10] 60.9% and 69.8% | [7] 77.5% and 81.4% | [8] 96.2%

O=C(O)COc1ccccc1F
inactive: [1] 113% | [2] 113% | [4] 107% | [9] 109% | [5] 82.6% | [6] 95% | [10] 101% | [7] 96.5% | [8] 112%

Cc1c(Cl)c(C)c(Cc2c(C)c(Cl)c(C)c(Cl)c2O)c(O)c1Cl
active: [1] 5.02% | [5] 8.74% | [6] -69.7% | [7] 4.09%
inactive: [2] 34% | [3] 25% | [4] 10.6% | [8] 26.1%

CCOP(C)(=O)/C(Cc1ccc(OC)c(OC)c1)=N\O (stereo not drawn)
inactive: [1] 104% | [2] 106% | [4] 105% | [9] 107% | [5] 106% | [6] 96.1% | [10] 96% | [7] 96.5% | [8] 111%

O=S(=O)(O)c1ccc2cc(O)ccc2c1
inactive: [1] 112% | [4] 109% | [9] 98.7% | [5] 94.7% | [6] 96.8% | [7] 104% | [8] 117%

CCOC(=O)c1ccncc1
inactive: [1] 108% | [4] 111% | [9] 104% | [5] 97.5% | [6] 95.8% | [10] 101% | [7] 99% | [8] 110%
